Reference: ChEMBL document CHEMBL3988442, “University of Dundee, Small-Polar-MMV Screening Library” (2021)

These compounds were tested against T1, Aspartate--tRNA(Asp/Asn) ligase (Mycobacterium tuberculosis (strain ATCC 25618 / H37Rv)) (UniProt P9WFW3) (assay: Assay for Asp RNA synthetase-1 from Mycobacterium tuberculosis). Conditions: 30 µM.
T1 sequence (whole entry): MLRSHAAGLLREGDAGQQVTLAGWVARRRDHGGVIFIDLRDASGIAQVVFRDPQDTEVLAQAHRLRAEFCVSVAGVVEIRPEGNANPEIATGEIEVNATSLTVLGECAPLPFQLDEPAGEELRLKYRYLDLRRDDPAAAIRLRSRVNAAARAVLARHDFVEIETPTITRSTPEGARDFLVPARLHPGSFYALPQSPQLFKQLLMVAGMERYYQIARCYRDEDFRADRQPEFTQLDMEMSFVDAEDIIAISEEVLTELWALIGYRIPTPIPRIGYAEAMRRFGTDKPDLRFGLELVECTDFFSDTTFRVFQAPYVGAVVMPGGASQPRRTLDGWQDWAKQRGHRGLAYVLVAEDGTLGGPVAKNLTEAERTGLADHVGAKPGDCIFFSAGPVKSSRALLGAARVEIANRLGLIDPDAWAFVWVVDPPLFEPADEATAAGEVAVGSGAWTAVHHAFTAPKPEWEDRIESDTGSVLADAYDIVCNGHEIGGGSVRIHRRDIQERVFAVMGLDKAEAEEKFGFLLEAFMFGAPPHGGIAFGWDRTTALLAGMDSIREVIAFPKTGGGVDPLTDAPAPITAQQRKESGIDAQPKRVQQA
Type: functional
Parameters: scale not given: direction of the effect not stated beside the values
Work on `CC(C)Nc1nc2c(cc1C(=O)NCC1CC1)CCNCC2` yielded a Percent Effect of 0.611%. `c1cnnc(N2CCCC2CNc2ncnc3ccccc23)c1` (stereo not given) gave a Percent Effect of 3.45%. In the case of `N#Cc1cnn(-c2ccc(C(=O)Nc3ccccn3)cc2)c1N`, the Percent Effect is reported as -3%. Compound `Cc1ccc(CN2CCC3(C2)C(=O)N(CC(C)C)c2ccccc23)s1` (stereo not given) has a Percent Effect of -0.155%. Compound `Cc1nc(C)c(CC(=O)N2C[C@H]3CC[C@@H]2CN(C(=O)N(C)C)C3)c(=O)[nH]1` has a Percent Effect of 0.0987%. Work on `O=C(NCc1cc[nH]n1)N1CCCCC(N2CCCC2)C1` (stereo not given) yielded a Percent Effect of 2.84%. `COC1CCN(C(=O)Cc2csc(-c3ncccn3)n2)CC1` showed a Percent Effect of -5.19%. `O=C(NCCN1CCC(c2cccs2)CC1)c1ccccc1C(F)(F)F` was tested, and the Percent Effect was -10.3%. Work on `Cc1ccc(C(=O)NCCCNS(C)(=O)=O)cc1-n1cccc1` yielded a Percent Effect of -0.21%. `COCCN1CCCC12CCN(C(=O)CC1CCCC1)CC2` showed a Percent Effect of -1.62%. For `CN(C(=O)Cn1nc(-c2cccs2)ccc1=O)C1CCS(=O)(=O)C1` (stereo not given), the Percent Effect was 1.02%. `O=C(CC1CCCC1)NCCn1ccc(-c2ccccn2)n1` showed a Percent Effect of -4.3%. For `CCN1CCN(C2CCN(Cc3noc(C)n3)CC2)C1=O`, the Percent Effect was -5.45%. `CCN1Cc2c(C(=O)NCC3CC3)ncn2-c2ccccc2S1(=O)=O` was tested, and the Percent Effect was -3.35%. With `Cn1ccc(CN2CCC(COC3CCCC3)CC2)cc1=O` the Percent Effect was -0.509%. `O=C(NC[C@]1(O)CN(Cc2ccccc2F)C[C@H]1O)c1ccccn1` gave a Percent Effect of 7.9%. For `O=C(c1ccn(-c2cccc(F)c2)n1)N1CCCC(n2cccn2)C1` (stereo not given), the Percent Effect was -2.68%. Work on `Cc1nn(CC(=O)N2CCCCC2Cn2cccn2)c(C)c1Cl` (stereo not given) yielded a Percent Effect of -0.127%. `CC(c1cccc(S(N)(=O)=O)c1)N(C)CCc1ccccc1` (stereo not given) showed a Percent Effect of 5.72%. In the case of `Cn1ccnc1CN1CCCC1c1noc(C2CC2)n1` (stereo not given), the Percent Effect is reported as -0.426%. `CCOC1COC2(CCN(Cc3cccc(F)c3)CC2)C1` (stereo not given) gave a Percent Effect of -3.19%. Compound `COc1ccc(C2CCCN2C(=O)c2csc(NC(C)=O)n2)cc1` (stereo not given) has a Percent Effect of 0.516%. With `Cc1cc(NC(=O)CN2CCCC2c2noc(C3CC3)n2)no1` (stereo not given) the Percent Effect was 0.92%. With `CN1CCOC(CNCc2cccc(OCC(F)(F)F)c2)C1` (stereo not given) the Percent Effect was -2.34%. `Cc1ccc(N(CC(=O)c2ccc(Br)cc2)C2=NCCCCC2)cc1` gave a Percent Effect of 0.479%. `Cc1cc(-c2cnc(N3CCN(C)CC3)nc2-c2ccc(C)s2)on1` was tested, and the Percent Effect was -3.23%. Compound `O=C(c1ccncc1)N1CCC(c2nc(O)cc(-c3cccnc3)n2)C1` (stereo not given) has a Percent Effect of -1.81%. For `Clc1snnc1CN1CCCC(Cn2cncn2)C1` (stereo not given), the Percent Effect was -2.43%. For `CCOCCCNC(=O)c1ccccc1S(C)(=O)=O`, the Percent Effect was -2.28%. `O=C(c1ccc[nH]1)N1CCCC(c2cc(C(F)(F)F)[nH]n2)C1` (stereo not given) gave a Percent Effect of 3.68%. For `Cc1ccc(C)c(NC(=O)Nc2c[nH]c(=O)[nH]c2=O)c1`, the Percent Effect was -1.44%. With `CN1CCN(C(=O)Cc2cccc(F)c2)Cc2cccnc21` the Percent Effect was -2.05%. In the case of `CC(C)NC(=O)N1CCN(CC2CC2)CC2(CC(=O)N(C)C2)C1` (stereo not given), the Percent Effect is reported as 0.324%. `O=C(CCNc1ncccn1)N1CCCC(n2ccnc2)C1` (stereo not given) showed a Percent Effect of 1.03%. For `Cn1cccc1CNC(=O)CCCc1nnc2ccccn12`, the Percent Effect was 1.36%. `Clc1ccccc1-c1nc(CNCCn2cccn2)cs1` gave a Percent Effect of -1.68%. In the case of `CCn1nc(C(C)C)cc1C(=O)NCCCOC`, the Percent Effect is reported as -1.73%. For `Cc1nccn1-c1cc(CNC(=O)CCNC(=O)C2CCCC2)ccn1`, the Percent Effect was -2.19%. `COC(=O)c1cc(OCC2CCC2)cc(C(=O)N[C@H]2CC[C@H](O)CC2)c1` was tested, and the Percent Effect was 9.23%. Compound `Cc1nnc(NCc2ccccc2Cl)c(C#N)c1C` has a Percent Effect of 16.3%.

What follows are compounds tested against Shiga toxin 2 (Escherichia coli O157:H7) (UniProt P09385+P09386) (assay: E. coli 0.157:H7 Shiga Toxin SOP - stx2 screening assay). Conditions: 30 µM.
Type: functional
Parameters: scale not given: direction of the effect not stated beside the values
`CC(C)Nc1nc2c(cc1C(=O)NCC1CC1)CCNCC2` gave a Percent Effect of 2.86%. `c1cnnc(N2CCCC2CNc2ncnc3ccccc23)c1` (stereo not given) gave a Percent Effect of -33.7%. `N#Cc1cnn(-c2ccc(C(=O)Nc3ccccn3)cc2)c1N` gave a Percent Effect of -40.7%. For `Cc1ccc(CN2CCC3(C2)C(=O)N(CC(C)C)c2ccccc23)s1` (stereo not given), the Percent Effect was -42.5%. For `Cc1nc(C)c(CC(=O)N2C[C@H]3CC[C@@H]2CN(C(=O)N(C)C)C3)c(=O)[nH]1`, the Percent Effect was -13.6%. In the case of `O=C(NCc1cc[nH]n1)N1CCCCC(N2CCCC2)C1` (stereo not given), the Percent Effect is reported as 14.9%. `COC1CCN(C(=O)Cc2csc(-c3ncccn3)n2)CC1` gave a Percent Effect of 12.8%. `O=C(NCCN1CCC(c2cccs2)CC1)c1ccccc1C(F)(F)F` was tested, and the Percent Effect was -49.7%. `Cc1ccc(C(=O)NCCCNS(C)(=O)=O)cc1-n1cccc1` showed a Percent Effect of -17.9%. Work on `COCCN1CCCC12CCN(C(=O)CC1CCCC1)CC2` yielded a Percent Effect of -6.17%. Compound `CN(C(=O)Cn1nc(-c2cccs2)ccc1=O)C1CCS(=O)(=O)C1` (stereo not given) has a Percent Effect of -35.1%. Compound `O=C(CC1CCCC1)NCCn1ccc(-c2ccccn2)n1` has a Percent Effect of -5.4%. `CCN1CCN(C2CCN(Cc3noc(C)n3)CC2)C1=O` gave a Percent Effect of -25.5%. Compound `CCN1Cc2c(C(=O)NCC3CC3)ncn2-c2ccccc2S1(=O)=O` has a Percent Effect of 8.11%. Work on `Cn1ccc(CN2CCC(COC3CCCC3)CC2)cc1=O` yielded a Percent Effect of -19.3%. Compound `O=C(NC[C@]1(O)CN(Cc2ccccc2F)C[C@H]1O)c1ccccn1` has a Percent Effect of 19.5%. `O=C(c1ccn(-c2cccc(F)c2)n1)N1CCCC(n2cccn2)C1` (stereo not given) was tested, and the Percent Effect was 1.81%. Work on `Cc1nn(CC(=O)N2CCCCC2Cn2cccn2)c(C)c1Cl` (stereo not given) yielded a Percent Effect of -13.2%. Compound `CC(c1cccc(S(N)(=O)=O)c1)N(C)CCc1ccccc1` (stereo not given) has a Percent Effect of -26.2%. In the case of `Cn1ccnc1CN1CCCC1c1noc(C2CC2)n1` (stereo not given), the Percent Effect is reported as -7.56%. In the case of `CCOC1COC2(CCN(Cc3cccc(F)c3)CC2)C1` (stereo not given), the Percent Effect is reported as -3.58%. `COc1ccc(C2CCCN2C(=O)c2csc(NC(C)=O)n2)cc1` (stereo not given) showed a Percent Effect of -30.4%. Compound `Cc1cc(NC(=O)CN2CCCC2c2noc(C3CC3)n2)no1` (stereo not given) has a Percent Effect of -26.9%. `CN1CCOC(CNCc2cccc(OCC(F)(F)F)c2)C1` (stereo not given) showed a Percent Effect of 2.68%. With `Cc1ccc(N(CC(=O)c2ccc(Br)cc2)C2=NCCCCC2)cc1` the Percent Effect was -13.7%. Compound `Cc1cc(-c2cnc(N3CCN(C)CC3)nc2-c2ccc(C)s2)on1` has a Percent Effect of -24.7%. In the case of `O=C(c1ccncc1)N1CCC(c2nc(O)cc(-c3cccnc3)n2)C1` (stereo not given), the Percent Effect is reported as 4.42%. Work on `Clc1snnc1CN1CCCC(Cn2cncn2)C1` (stereo not given) yielded a Percent Effect of -33%. `CCOCCCNC(=O)c1ccccc1S(C)(=O)=O` showed a Percent Effect of 0.226%. With `O=C(c1ccc[nH]1)N1CCCC(c2cc(C(F)(F)F)[nH]n2)C1` (stereo not given) the Percent Effect was 36.4%. `Cc1ccc(C)c(NC(=O)Nc2c[nH]c(=O)[nH]c2=O)c1` showed a Percent Effect of 2.86%. `CN1CCN(C(=O)Cc2cccc(F)c2)Cc2cccnc21` gave a Percent Effect of -29.8%. For `CC(C)NC(=O)N1CCN(CC2CC2)CC2(CC(=O)N(C)C2)C1` (stereo not given), the Percent Effect was -11.9%. `O=C(CCNc1ncccn1)N1CCCC(n2ccnc2)C1` (stereo not given) gave a Percent Effect of -9.67%. Compound `Cn1cccc1CNC(=O)CCCc1nnc2ccccn12` has a Percent Effect of -34.1%. Compound `Clc1ccccc1-c1nc(CNCCn2cccn2)cs1` has a Percent Effect of 15.3%. For `CCn1nc(C(C)C)cc1C(=O)NCCCOC`, the Percent Effect was 3.47%. `Cc1nccn1-c1cc(CNC(=O)CCNC(=O)C2CCCC2)ccn1` gave a Percent Effect of 1.23%. `COC(=O)c1cc(OCC2CCC2)cc(C(=O)N[C@H]2CC[C@H](O)CC2)c1` was tested, and the Percent Effect was -30.2%. With `Cc1nnc(NCc2ccccc2Cl)c(C#N)c1C` the Percent Effect was 10.3%.
